Results filed as inconclusive are left out. Entries that show only a call come without a potency. Active and inactive are the calls of the source. The call rests on the fitted dose curve; in most records, active means well fitted inhibition curve with a large enough effect in the signal ratio in the repeat runs (not every such curve was filed as active); inconclusive means weak or mixed curves, or effect the other way; inactive means flat fitted curve, though single readings scatter; the % refers to the signal ratio.
Test: cAMP Responsive Elements (CRE) small molecule antagonists, cell-based qHTS assay (AID 1963591)
Conditions: CRE-bla HEK293T, beta-lactamase FRET ratio; series mostly up to 92.4 µM
Excerpt: U.S. Tox21 Program National Center for Advancing Translational Sciences [NCATS] Division of Preclinical Innovation [DPI] U.S. Environmental Protection Agency [EPA] National Institutes of Environmental Health Sciences [NIEHS] National Toxicology Program [NTP] U.S. Food and Drug Administration [FDA] Tox21 Assay Overview: CREB (cyclic-AMP Responsive Element Binding Protein) is a cellular transcription factor. It binds to certain DNA sequences called cAMP Responsive Elements (CRE) and regulates the transcription of the genes. […] This cell line can be used to find agonists/antagonists of the cyclic AMP signaling pathway. The activation of the report gene under culture conditions can be detected by fluorescence intensity. This cell line has been used to screen the Tox21 10K compound library to […].
Tox21 Assay Protocol Summary: CRE-bla Hek 293T cells were suspended in assay medium (DMEM containing 10% dialyzed FBS, 0.1 mM NEAA, 1 mM sodium pyruvate and 25 mM HEPES) and dispensed at 2,000 cells/4 uL /well into 1536-well black wall/clear bottom plates using a Multidrop Combi (ThermoFisher Scientific, Waltham, MA) dispenser. After the assay plates were incubated at 37 C/5% CO2 for 18 hrs, 23 nL of compounds dissolved in DMSO, positive controls or DMSO only was transferred to the assay plate by a pintool workstation (Kalypsys, San Diego, CA), followed by addition of 1 […] uL of 1.25uM NKH477 (0.25 uM as final concentration) in assay medium using a Flying Reagent Dispenser (Aurora Discovery, San Diego, CA). The plates were incubated at 37 C and 5% CO2 for 3 hrs. Then 1 uL of LiveBLAzer B/G FRET substrate (Invitrogen, Carlsbad, CA) was added to each well using Bioraptr Flying Reagent Dispenser (FRD, Aurora Discovery, San Diego, CA). The plates were incubated at room temperature for 2 h.
In the case of `CNC(=O)CSP(=O)(OC)OC`, the Potency is reported as “inactive”. In the case of `CCNC(=O)NC(=O)/C(C#N)=N/OC`, the Potency is reported as “inactive”. For `Clc1cccc(SC2CCNCC2)n1`, the Potency was “inactive”. With `COc1ccc(C(=O)N2CCCC2=O)cc1` the Potency was “inactive”. In the case of `O=c1[nH]c2ccccc2n1C1CCNCC1`, the Potency is reported as “inactive”. In the case of `N#C/C=C/c1ccccc1`, the Potency is reported as “inactive”. In the case of `O=C(O)C(F)(F)C(F)(F)C(F)(F)C(F)(F)C(F)(F)F`, the Potency is reported as “inactive”. For `CCCN(CCC)c1c([N+](=O)[O-])cc(S(C)(=O)=O)cc1[N+](=O)[O-]`, the Potency was “inactive”. With `CCCN1CCC[C@@H]2Cc3nc(N)ncc3C[C@H]21` the Potency was “inactive”. For `O=C1CC[C@@]2(O)[C@H]3Cc4ccc(O)c5c4[C@@]2(CCN3CC2CC2)[C@H]1O5`, the Potency was “inactive”. In the case of `CC(C)(OO)c1ccccc1`, the Potency is reported as “inactive”. For `CCOC(=O)/C=C(C)/C=C/C[C@@H](C)CCCC(C)C`, the Potency was “inactive”. In the case of `CN(C)CCc1c[nH]c2ccccc12`, the Potency is reported as “inactive”. For `CC(C)CC#N`, the Potency was “inactive”. In the case of `CC(Cl)(Cl)[N+](=O)[O-]`, the Potency is reported as “inactive”. With `S=C(SSC(=S)N1CCCCC1)N1CCCCC1` the Potency was 1.68 µM (active). For `Clc1ccccc1-c1ccccc1Cl`, the Potency was “inactive”. In the case of `CC[C@@H](CO)NC(=O)[C@@H]1C=C2c3cccc4[nH]cc(c34)C[C@H]2N(C)C1`, the Potency is reported as “inactive”. In the case of `COc1ccc2c(c1OC)C(=O)O[C@H]2[C@@H]1c2cc3c(cc2CCN1C)OCO3`, the Potency is reported as “inactive”. In the case of `OCCCBr`, the Potency is reported as “inactive”. In the case of `CCC(C)(C)O`, the Potency is reported as “inactive”. In the case of `COc1cc(CC(C)N)c(OC)cc1Br` (stereo not given), the Potency is reported as “inactive”. With `CCN(CC)C(C)C(=O)c1ccccc1` (stereo not given) the Potency was “inactive”. With `ClCBr` the Potency was “inactive”. With `CCSC(C)CC1CC(=O)C(/C(CC)=N/OC/C=C/Cl)=C(O)C1` (stereo not given) the Potency was “inactive”. For `C=C(Cl)CSC(=S)N(CC)CC`, the Potency was “inactive”. With `NCC1(CC(=O)O)CCCCC1` the Potency was “inactive”. For `COc1cccc([C@@]2(O)CCCC[C@@H]2CN(C)C)c1`, the Potency was “inactive”. For `Nc1nc(N)c(N)c(N)n1`, the Potency was “inactive”. With `CC(C)NCC(O)c1ccc(N)c(C#N)c1` (stereo not given) the Potency was “inactive”. In the case of `CCCCCCCCP(=O)(O)O`, the Potency is reported as “inactive”. In the case of `C=CCC1(C(C)CC)C(=O)NC(=O)NC1=O` (stereo not given), the Potency is reported as “inactive”. For `ClC(Cl)C(Cl)Cl`, the Potency was “inactive”. With `CCNc1nc(NC(C)C(C)C)nc(SC)n1` (stereo not given) the Potency was “inactive”. For `CC(C)(C)NCC(O)c1ccccc1Cl` (stereo not given), the Potency was “inactive”. In the case of `c1ccc2c(c1)CCNC2`, the Potency is reported as “inactive”. In the case of `CN1C(=O)COc2c(C(=O)NC3CN4CCC3CC4)cc(Cl)cc21` (stereo not given), the Potency is reported as “inactive”. For `CC[C@]1(O)CC[C@H]2[C@@H]3CCC4=CCCC[C@@H]4[C@H]3CC[C@@]21C`, the Potency was “inactive”. For `CNC(=O)Oc1cc(C)cc(C(C)C)c1`, the Potency was “inactive”. In the case of `O=C1CCCCC1Cl` (stereo not given), the Potency is reported as “inactive”.

From PubChem BioAssay (Tox21)
Potency means the concentration at half of the fitted maximal effect.
